A number with no mark means an inactive call. Results filed as inconclusive are left out. Calls of active or inactive are those of the source. Unless noted, calls follow the shape of the dose curve; as a rule, active = well fitted curve in the direction sought with a large enough effect; inconclusive = small, poorly fitted or top-dose-only effect, or another doubt; inactive = no such curve, though single readings can be large; an effect the other way counts as inactive or inconclusive.

Assay [1] deals with Dual specificity protein kinase CLK4 (Homo sapiens) (UniProt Q9HAZ1). The experiment in a line: qHTS Assay for Inhibitors of CDC-like Kinase 4 (ADP-Glo Assay) (AID 1771). Also: nearly all actives have a fitted effect of over 70% in size. Also: potency is read from the fitted curve at half-maximal effect. As to activity change, negative = inhibition: % is scaled to controls: 0 for no effect and ±100 for the full control effect. The essentials:
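25 nM Clk4 with 100 uM RS repeat peptide and 1 uM ATP (final) in buffer with 2 mM MgCl2, 0.5 mM EGTA, 2.5 mM DTT, 0.01% Triton X-100; 1 h at room temperature; ADP-Glo luminescence for ADP formed.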
For orientation: qHTS replaces the single test concentration by a dilution series.

For assay [2], the target named is Cytochrome P450 1A2 (Homo sapiens) (UniProt P05177). The assay can be described thus: p450-cyp1a2 (AID 410; calls by dose curve; also: potency is read from the fitted curve at half-maximal effect;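 as to activity change, negative = inhibition: -100% = full effect of reference inhibitor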). The procedure, abridged: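 20nM CYP1A2 with 100uM Luciferin-ME (at Km) in 100mM KPO4; compound preincubated 10 min, NADPH regeneration added, 60 min at room temperature. Luciferin quantified by luminescence after detection reagent; normalized to 57 uM furafylline.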

The nature of assay [3]: NFAT Signaling Pathway (AID 444; active = well fitted curve in either direction with a large enough effect, not every such curve was filed as active;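 also: carbachol stimulus at about its EC50 of 1 µM final; % is scaled to controls: 0 for no effect and ±100 for the full control effect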). Particulars: Jurkat NFAT-bla M1, carbachol, beta-lactamase ratio, 5 h; at 7.69 µM (top of the series) unless noted. The essentials:
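Jurkat cells with NFAT-driven β-lactamase reporter and co-expressed M1 receptor, stimulated with carbachol (final 1 uM, ~EC50), compound titration, 5 h at 37 °C. CCF4 loaded 1 h at RT; 460/530 nm ratio gave %activity and AC50.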

Assay [4] deals with Glucocorticoid receptor (Homo sapiens) (UniProt P04150). The assay can be described thus: GR-EFC Redistribution (AID 451; calls by dose curve; also: potency is read from the fitted curve at half-maximal effect). To be noted: CHO-K1 GR-EFC translocation, beta-gal luminescence, 2 h. The procedure, abridged: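 CHO-K1 cells expressing nuclear EA and GR-ED fragments of b-gal; compounds titrated up to 46 uM final, 2 h at 37 C. GR nuclear translocation read as complemented b-gal luminescence after 1 h RT detection.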

For assay [5], the target named is 3',5'-cyclic-AMP phosphodiesterase 4B (Homo sapiens) (UniProt Q07343). The assay can be described thus: qHTS Assay for Inhibitors of PDE-IV (AID 607; active = well fitted activation curve with a large enough effect in the main read-out, with a control signal flat, not every such curve was filed as active; also: % of control where 0% means no effect). The procedure, abridged:
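The readout is membrane depolarisation from a cAMP-sensing CNG channel, detected with a potential dye at ex 535/em 590. Cells were HEK293-derived (endogenous PDE-IV) at 1000 cells/well, titrated up to 22.9 uM final.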

In assay [6] the target is Cytochrome P450 3A4 (Homo sapiens) (UniProt P08684). The assay can be described thus: qHTS Assay for Inhibitors and Substrates of Cytochrome P450 3A4 (AID 884). Also: potency is read from the fitted curve at half-maximal effect; nearly all actives have a fitted effect of over 50% in size. The essentials:
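20 nM human CYP3A4 with 25 uM Luciferin-PPXE (at KM) in 200 mM KPO4, preincubated 10 min with compound; NADPH regeneration started a 60 min RT reaction. Luciferin detected by luminescence, normalized to 57 uM ketoconazole as full inhibition.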

Assay [7] has the same target. The assay can be described thus: qHTS Assay for Activators of Cytochrome P450 3A4 (AID 885). Also: nearly all actives have a fitted effect of over 65% in size. The procedure, abridged: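 Steps: enzyme/substrate mix dispensed; compound added, 10 min RT; NADPH regeneration solution added, 60 min RT; luciferin detection buffer stops reaction; 20 min later luminescence measured.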
Assay [8] has as its target Cytochrome P450 2C19 (Homo sapiens) (UniProt P33261). The experiment in a line: qHTS Assay for Inhibitors and Substrates of Cytochrome P450 2C19 (AID 899). Also: potency is read from the fitted curve at half-maximal effect; nearly all actives have a fitted effect of over 60% in size. The essentials: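 5 nM human CYP2C19 with 10uM Luciferin-H EGE (at KM) in 50mM KPO4, compound preincubated 10 min at 37C, then NADPH regeneration for 60 min at 37C. Luciferin read by luminescence after detection reagent; normalized to 57uM ketoconazole as full inhibition.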

Assay [9] concerns the target Lysosomal acid glucosylceramidase (Homo sapiens) (UniProt P04062). The assay can be described thus: Glucocerebrosidase-p2 (AID 348; in the data active = potency below about 10 µM; also: potency is read from the fitted curve at half-maximal effect). Particulars: purified GBA, blue fluorogenic substrate, 40 min. The procedure, abridged:
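Compounds titrated from 0.6 nM upwards against 0.2 nM enzyme in pH 5.9 citric acid/KH2PO4, taurocholate, tween-20; blue fluorogenic substrate 80 uM, 40 min room temperature, stopped and read Ex 365/Em 440 for AC50.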

In assay [10] the target is Glutathione peroxidase 1 (Homo sapiens) (UniProt P07203). The assay can be described thus: Primary qHTS Assay for Inhibitors of Recombinant Selenoprotein Glutathione Peroxidase 1 (GPX1) (AID 1845191). Also: nearly all actives have a fitted effect of over 65% in size. The essentials: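 GR-coupled assay: compounds preincubated 30 min at room temperature with GPX1, then reaction started with CHP; final 10 nM GPX1, 1 mM GSH, 0.5 mM CHP, 0.5 mM NADPH, 100 nM GR, 0.01% BSA, pH 7.5 Tris buffer. NADPH fluorescence (340/450 nm) read at 0 and 15 min.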

In assay [11] the target is Cytochrome P450 2C19 (Homo sapiens) (UniProt P33261). The experiment in a line: qHTS for inhibitors of CYP2C19 against the NCATS DSHEA and TCM libraries (AID 1919974).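 Also: luminescence from luciferin released by CYP2C19 oxidation of a pro-luciferin substrate; % is scaled to controls: 0 for no effect and ±100 for the full control effect.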 The procedure, abridged:
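Luminescent P450-Glo format: compounds preincubated 15 min with enzyme and luciferin substrate, reaction run 30-45 min after NADPH regeneration solution. Intraplate controls: ketoconazole for CYP3A4 and CYP2C19, sulfaphenazole for CYP2C9.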

Assay [12] is described as follows: AP1 Signaling Pathway (AID 357; active = well fitted curve in either direction with a large enough effect, not every such curve was filed as active;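 also: ME-180 reporter cells stimulated with EGF at its EC50 level; % is scaled to controls: 0 for no effect and ±100 for the full control effect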). Particulars: ME-180 (cervical carcinoma) AP-1-bla reporter, EGF-induced, beta-lactamase ratio, 5 h; at 7.69 µM (top of the series) unless noted. The procedure, abridged: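 In this screen, ME-180 cells in Opti-MEM with 0.5% dialyzed FBS received EC50 EGF and compound titrations for 5 h. AP-1 reporter beta-lactamase was detected via CCF4 ratio, giving AC50 for positive and negative modulators.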

Chain of Cytochrome P450 2C19 (Homo sapiens) (P33261 whole entry, looked up): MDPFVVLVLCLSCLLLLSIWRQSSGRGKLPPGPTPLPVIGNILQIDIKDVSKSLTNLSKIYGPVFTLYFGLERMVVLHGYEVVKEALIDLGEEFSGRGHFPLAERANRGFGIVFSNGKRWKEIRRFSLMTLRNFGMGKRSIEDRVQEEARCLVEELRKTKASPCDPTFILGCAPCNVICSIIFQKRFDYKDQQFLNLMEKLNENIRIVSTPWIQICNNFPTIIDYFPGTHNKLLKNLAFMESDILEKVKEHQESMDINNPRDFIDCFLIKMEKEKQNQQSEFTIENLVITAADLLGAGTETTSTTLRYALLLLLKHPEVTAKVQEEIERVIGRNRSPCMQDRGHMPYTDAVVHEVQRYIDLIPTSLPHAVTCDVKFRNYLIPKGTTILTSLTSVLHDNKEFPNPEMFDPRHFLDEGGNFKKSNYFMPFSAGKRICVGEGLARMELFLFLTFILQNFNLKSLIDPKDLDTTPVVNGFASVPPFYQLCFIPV
Chain of Cytochrome P450 3A4 (Homo sapiens) (P08684 whole entry, looked up): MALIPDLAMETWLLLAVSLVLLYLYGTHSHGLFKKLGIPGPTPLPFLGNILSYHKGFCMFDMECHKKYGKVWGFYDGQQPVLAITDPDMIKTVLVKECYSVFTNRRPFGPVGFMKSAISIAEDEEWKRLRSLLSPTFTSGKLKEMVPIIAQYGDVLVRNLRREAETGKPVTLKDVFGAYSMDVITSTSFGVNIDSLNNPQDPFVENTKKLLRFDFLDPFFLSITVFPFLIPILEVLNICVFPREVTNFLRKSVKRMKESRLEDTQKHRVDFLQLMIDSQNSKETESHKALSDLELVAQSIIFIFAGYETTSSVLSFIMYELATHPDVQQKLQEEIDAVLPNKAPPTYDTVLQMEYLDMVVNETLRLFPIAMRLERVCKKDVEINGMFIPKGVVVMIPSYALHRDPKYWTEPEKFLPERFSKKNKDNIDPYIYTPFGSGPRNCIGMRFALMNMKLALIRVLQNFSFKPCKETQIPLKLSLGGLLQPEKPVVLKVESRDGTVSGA
Chain of Cytochrome P450 1A2 (Homo sapiens) (P05177 whole entry, looked up): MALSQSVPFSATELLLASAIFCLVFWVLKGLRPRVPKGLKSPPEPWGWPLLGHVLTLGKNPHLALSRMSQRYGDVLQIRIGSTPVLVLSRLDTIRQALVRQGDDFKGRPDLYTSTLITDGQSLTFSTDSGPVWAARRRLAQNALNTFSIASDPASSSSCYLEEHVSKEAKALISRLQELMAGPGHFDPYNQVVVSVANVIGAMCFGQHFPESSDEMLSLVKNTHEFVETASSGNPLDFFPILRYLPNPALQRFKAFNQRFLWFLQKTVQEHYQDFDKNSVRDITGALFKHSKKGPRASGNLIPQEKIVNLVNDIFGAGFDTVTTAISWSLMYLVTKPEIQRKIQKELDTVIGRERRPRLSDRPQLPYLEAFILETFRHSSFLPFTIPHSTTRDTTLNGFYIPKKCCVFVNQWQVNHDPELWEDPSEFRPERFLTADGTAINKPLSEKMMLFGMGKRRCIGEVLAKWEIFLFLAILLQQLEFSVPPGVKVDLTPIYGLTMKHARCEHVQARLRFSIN
Chain of Glucocorticoid receptor (Homo sapiens) (P04150 whole entry, looked up, the tested form may be a part): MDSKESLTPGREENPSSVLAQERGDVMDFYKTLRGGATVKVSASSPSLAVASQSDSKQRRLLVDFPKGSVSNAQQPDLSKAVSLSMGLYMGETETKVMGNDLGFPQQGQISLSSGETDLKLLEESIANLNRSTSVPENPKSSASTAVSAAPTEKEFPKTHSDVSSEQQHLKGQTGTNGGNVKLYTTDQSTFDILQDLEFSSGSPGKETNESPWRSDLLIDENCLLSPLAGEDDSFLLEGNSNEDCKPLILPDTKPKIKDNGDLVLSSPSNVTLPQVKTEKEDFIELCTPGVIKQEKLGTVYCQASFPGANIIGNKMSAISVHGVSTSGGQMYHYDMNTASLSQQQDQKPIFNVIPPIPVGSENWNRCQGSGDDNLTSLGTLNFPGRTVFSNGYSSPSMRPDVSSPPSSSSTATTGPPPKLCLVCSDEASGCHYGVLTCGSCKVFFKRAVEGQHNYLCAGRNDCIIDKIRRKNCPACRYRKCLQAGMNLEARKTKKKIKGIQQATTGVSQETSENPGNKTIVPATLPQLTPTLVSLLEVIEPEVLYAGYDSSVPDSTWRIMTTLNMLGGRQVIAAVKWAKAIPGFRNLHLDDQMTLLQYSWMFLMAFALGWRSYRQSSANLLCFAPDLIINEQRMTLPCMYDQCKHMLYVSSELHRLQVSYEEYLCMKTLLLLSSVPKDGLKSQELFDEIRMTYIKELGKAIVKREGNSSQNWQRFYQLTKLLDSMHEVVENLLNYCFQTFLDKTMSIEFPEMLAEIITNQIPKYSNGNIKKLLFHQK
Chain of Lysosomal acid glucosylceramidase (Homo sapiens) (P04062 whole entry, looked up): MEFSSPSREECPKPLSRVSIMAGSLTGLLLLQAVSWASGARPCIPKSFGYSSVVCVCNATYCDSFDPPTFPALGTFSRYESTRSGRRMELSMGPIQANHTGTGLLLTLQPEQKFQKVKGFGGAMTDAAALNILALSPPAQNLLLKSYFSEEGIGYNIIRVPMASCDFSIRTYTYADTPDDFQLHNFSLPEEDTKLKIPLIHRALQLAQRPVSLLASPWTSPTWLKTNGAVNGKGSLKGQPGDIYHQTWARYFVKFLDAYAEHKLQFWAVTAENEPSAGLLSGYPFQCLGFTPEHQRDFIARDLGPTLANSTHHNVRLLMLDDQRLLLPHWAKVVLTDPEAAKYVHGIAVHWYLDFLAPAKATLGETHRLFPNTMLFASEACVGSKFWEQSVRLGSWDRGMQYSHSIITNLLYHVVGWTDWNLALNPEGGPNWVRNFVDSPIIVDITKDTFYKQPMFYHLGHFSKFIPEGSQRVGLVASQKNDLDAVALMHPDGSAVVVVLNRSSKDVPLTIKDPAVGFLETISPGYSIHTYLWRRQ
Chain of 3',5'-cyclic-AMP phosphodiesterase 4B (Homo sapiens) (Q07343 whole entry, looked up): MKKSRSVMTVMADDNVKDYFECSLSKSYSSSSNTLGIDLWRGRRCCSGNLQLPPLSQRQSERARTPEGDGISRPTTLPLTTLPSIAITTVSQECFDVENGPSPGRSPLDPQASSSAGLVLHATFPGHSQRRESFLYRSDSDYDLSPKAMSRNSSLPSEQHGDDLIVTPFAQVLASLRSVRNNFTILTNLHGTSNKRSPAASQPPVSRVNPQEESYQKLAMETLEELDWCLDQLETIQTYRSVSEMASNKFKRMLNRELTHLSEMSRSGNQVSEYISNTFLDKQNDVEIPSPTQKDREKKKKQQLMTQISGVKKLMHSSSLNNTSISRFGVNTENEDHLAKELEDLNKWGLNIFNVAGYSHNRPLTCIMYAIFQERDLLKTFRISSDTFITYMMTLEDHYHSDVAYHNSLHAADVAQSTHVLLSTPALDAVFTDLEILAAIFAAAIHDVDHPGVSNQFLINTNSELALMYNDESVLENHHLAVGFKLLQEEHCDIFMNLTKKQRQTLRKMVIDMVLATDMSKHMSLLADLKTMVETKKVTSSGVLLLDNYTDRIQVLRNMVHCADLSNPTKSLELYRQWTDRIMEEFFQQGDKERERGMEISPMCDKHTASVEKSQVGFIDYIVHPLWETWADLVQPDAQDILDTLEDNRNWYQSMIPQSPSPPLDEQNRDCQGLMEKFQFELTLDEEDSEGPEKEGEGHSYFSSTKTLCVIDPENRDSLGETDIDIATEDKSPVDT
Chain of Dual specificity protein kinase CLK4 (Homo sapiens) (Q9HAZ1 whole entry, looked up): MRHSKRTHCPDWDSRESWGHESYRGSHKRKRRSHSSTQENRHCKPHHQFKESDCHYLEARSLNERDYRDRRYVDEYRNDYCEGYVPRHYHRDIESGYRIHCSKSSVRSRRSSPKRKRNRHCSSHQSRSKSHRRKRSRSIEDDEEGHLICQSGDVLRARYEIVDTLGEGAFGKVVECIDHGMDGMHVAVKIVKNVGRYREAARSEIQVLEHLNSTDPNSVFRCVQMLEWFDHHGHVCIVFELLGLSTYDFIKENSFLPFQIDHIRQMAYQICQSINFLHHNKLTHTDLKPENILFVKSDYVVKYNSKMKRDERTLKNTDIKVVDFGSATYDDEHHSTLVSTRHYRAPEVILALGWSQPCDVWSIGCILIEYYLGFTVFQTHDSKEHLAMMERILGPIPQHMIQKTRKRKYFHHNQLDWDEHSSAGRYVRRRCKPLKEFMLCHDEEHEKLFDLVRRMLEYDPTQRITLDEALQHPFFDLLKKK
Chain of Glutathione peroxidase 1 (Homo sapiens) (P07203 whole entry, looked up): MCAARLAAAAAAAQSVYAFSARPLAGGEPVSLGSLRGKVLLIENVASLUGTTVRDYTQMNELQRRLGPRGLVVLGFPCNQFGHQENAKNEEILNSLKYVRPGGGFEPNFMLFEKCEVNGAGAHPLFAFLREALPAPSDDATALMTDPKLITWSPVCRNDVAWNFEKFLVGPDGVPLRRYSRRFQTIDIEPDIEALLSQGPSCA

For `COCCn1c(=O)c(CCc2ccccc2)nc2cnc(OCc3ccccc3)nc21`, in assay [1], the Potency entry is “inactive”.

`COc1ccc2[nH]cc(CCNc3ncncc3-c3ccccc3C)c2c1`: the Potency is 0.631 µM (active) in assay [2]; more than 46 µM in assay [4]; 0.316 µM (active) in assay [6]; 0.0501 µM (active) in assay [8]; 28.2 µM (active) in [1]. Moreover, the activity change, negative = inhibition in [3] is 7.13%. The Potency entry in assay [5] is “inactive”. For the same molecule, the call in assay [7] was inactive.

As to `CN1CCN(c2ncc3nc(CCc4ccccc4)c(=O)n(CCc4ccccc4)c3n2)CC1`, the Potency is more than 11.4 µM in [9] and more than 46 µM in [4]. The activity change, negative = inhibition in [3] was -18.1%. In assay [1], the Potency entry was “inactive”.

On to `CC1(C)C2CCC1(C)C(O)C2` (stereo unspecified), for which the Potency result in assay [10] and in assay [11] was “inactive” each time.

As for `COc1ccccc1CNc1nc(-c2ccoc2)nc2ccccc12`, the activity change, negative = inhibition in [3] is -19.8%. In assay [1], the Potency entry was “inactive”.

For `CN(C)c1ncc2nc(CCc3ccccc3)c(=O)n(CCc3ccccc3)c2n1`, the Potency in assay [9] is more than 11.4 µM; in assay [2], 6.31 µM (active); in assay [4] it was more than 46 µM; in [6], 6.31 µM (active). Besides, the activity change, negative = inhibition in [12] was -11.1%. In addition, in [7], the molecule was classed as inactive. Also, in assay [1], the Potency result was “inactive”.

With `Cc1ccccc1-c1ccc2ncnc(-n3ccnc3)c2c1`, the Potency in [9] is more than 11.4 µM; in assay [2], 0.794 µM (active); in assay [4], more than 46 µM; in assay [6] it was 0.501 µM (active); in assay [8], 2 µM (active); in [1], 7.08 µM (active). Further, the molecule was called inactive in [7].

Consider `N#Cc1ccccc1-c1ccc2ncnc(NCc3cccnc3)c2c1`, for which the Potency was more than 11.4 µM in assay [9], more than 46 µM in assay [4] and 5.01 µM (active) in assay [1]. Moreover, the activity change, negative = inhibition is -14.7% in [12] and 17.5% in [3]. For the same molecule, the outcome in [7] was inactive.

On to `FC(F)(F)c1ccccc1-c1nc(NCc2cccnc2)c2ccccc2n1`, for which the Potency in [9] was more than 11.4 µM; in [2], 2 µM (active); in assay [4], more than 46 µM; in assay [6], 2 µM (active); in assay [8], 3.98 µM (active). The outcome in [7] was inactive. The Potency entry in assay [1] is “inactive”.

In the case of `Cc1ncc(COP(=O)(O)O)c(C)c1O`, the activity change, negative = inhibition was 9.96% in [12], -20.3% [at 11.4 µM] in assay [2] and -4.14% in assay [3]. The Potency in assay [4] was more than 9.22 µM. Also, the Potency entry in assay [5] and in assay [10] was “inactive” each time.

For the molecule `COc1ccc2[nH]cc(CCNc3ncnc4ccc(-c5ccoc5)cc34)c2c1`, the Potency in assay [9] was more than 11.4 µM; in assay [2], 0.316 µM (active); in assay [4] it was more than 46 µM; in [6] it was 3.98 µM (active); in [8] it was 7.94 µM (active); in assay [1], 0.708 µM (active). The activity change, negative = inhibition in assay [3] is 0.633%. For the same molecule, the Potency entry in assay [5] is “inactive”. Further, in assay [7], the molecule was called inactive.

As for `CN1CCN(c2ncc3nc(-c4cccc(C#N)c4)c(=O)n(CCc4ccccc4)c3n2)CC1`, the Potency in [9] is more than 11.4 µM. The activity change, negative = inhibition in assay [12] was 11.8%; in assay [3], -0.0285%. The Potency entry in assay [5] and in assay [1] was “inactive” throughout.

Consider `COCCn1c(=O)c(-c2ccccc2)nc2cnc(Oc3cccc(Cl)c3)nc21`, for which the Potency is more than 11.4 µM in [9], 1 µM (active) in assay [2] and more than 46 µM in [4]. Besides, the activity change, negative = inhibition in assay [3] was -9.21%. Moreover, the Potency result in assay [5] and in assay [1] was “inactive” each time. In addition, the call in assay [7] was inactive.

As to `Cn1c(=O)c(-c2ccc(Cl)cc2)nc2cncnc21`, the figures for the Potency in assay [2] and in [4] were 0.0251 µM (active) and more than 46 µM, respectively. Also, in assay [3], the activity change, negative = inhibition was -0.619%. Also, the Potency entry in assay [5] and in [1] was “inactive” in each case.

(Values after PubChem BioAssay (NCATS).)
